What was measured:
Assay in all cases: universal protein binding microarray (PBM); transcription factors of Arabidopsis thaliana; high values mean tight binding
GST-ANAC092(1-176) = target: T1, GST-ANAC092(1-176) (Arabidopsis thaliana, UniProt Q9FKA0 1-176); conditions: protein: recombinant; tags: GST; chain copies: 2; dsDNA, one strand shown
T1 sequence: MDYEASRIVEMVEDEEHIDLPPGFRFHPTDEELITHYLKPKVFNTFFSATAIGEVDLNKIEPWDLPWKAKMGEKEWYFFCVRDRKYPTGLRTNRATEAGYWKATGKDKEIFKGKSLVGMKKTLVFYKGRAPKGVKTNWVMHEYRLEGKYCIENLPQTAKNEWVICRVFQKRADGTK
Outline: (§1)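 GST-tagged proteins (NAC-domain, full-length or DNA-binding-domain) were induced in cells, with zinc acetate supplied for zinc-finger proteins, then purified on glutathione–Sepharose 4B. Each was tested in duplicate at 200 to 500 nM final on custom all-10-mer Agilent 4 × 180K arrays rendered double-stranded by primer extension. The binding value is the normalised enrichment score (E-score) across gapped and ungapped 8-mers.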

GST-NTL6(1-168) = GST-NTL6(1-168) (Arabidopsis thaliana, UniProt Q9SCK6 1-168); conditions: protein: recombinant; tags: GST; chain copies: 2; dsDNA, one strand shown
Chain of GST-NTL6(1-168) (Q9SCK6 1-168): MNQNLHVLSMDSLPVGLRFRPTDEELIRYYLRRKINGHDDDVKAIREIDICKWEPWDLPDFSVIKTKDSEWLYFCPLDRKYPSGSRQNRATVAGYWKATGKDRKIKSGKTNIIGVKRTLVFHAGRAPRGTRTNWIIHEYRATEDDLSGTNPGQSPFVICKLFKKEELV
Outline: as §1

GST-ANAC055(1-171) = target: T2, GST-ANAC055(1-171) (Arabidopsis thaliana, UniProt Q9LDY8 1-171); conditions: protein: recombinant; tags: GST; chain copies: 2; dsDNA, one strand shown
T2 sequence: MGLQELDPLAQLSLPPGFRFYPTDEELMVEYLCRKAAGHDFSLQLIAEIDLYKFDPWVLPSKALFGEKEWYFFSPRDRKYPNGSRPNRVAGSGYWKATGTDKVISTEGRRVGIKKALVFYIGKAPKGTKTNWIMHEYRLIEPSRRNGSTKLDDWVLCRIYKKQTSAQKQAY
Outline: as §1

GST-ATAF1 NAC domain = target: T3, GST-ATAF1 NAC domain (Arabidopsis thaliana, UniProt Q39013 7-158); conditions: protein: recombinant; tags: GST; chain copies: 2; dsDNA, one strand shown
T3 sequence: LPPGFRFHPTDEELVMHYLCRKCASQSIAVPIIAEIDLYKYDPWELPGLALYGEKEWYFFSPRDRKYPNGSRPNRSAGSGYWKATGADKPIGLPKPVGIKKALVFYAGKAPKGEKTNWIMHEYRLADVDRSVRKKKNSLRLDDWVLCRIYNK
Outline: as §1

[1] = target: T4, GST-ANAC092(1-285) full length (Arabidopsis thaliana, UniProt Q9FKA0 1-285); conditions: protein: recombinant; tags: GST; chain copies: 2; dsDNA, one strand shown
T4 sequence: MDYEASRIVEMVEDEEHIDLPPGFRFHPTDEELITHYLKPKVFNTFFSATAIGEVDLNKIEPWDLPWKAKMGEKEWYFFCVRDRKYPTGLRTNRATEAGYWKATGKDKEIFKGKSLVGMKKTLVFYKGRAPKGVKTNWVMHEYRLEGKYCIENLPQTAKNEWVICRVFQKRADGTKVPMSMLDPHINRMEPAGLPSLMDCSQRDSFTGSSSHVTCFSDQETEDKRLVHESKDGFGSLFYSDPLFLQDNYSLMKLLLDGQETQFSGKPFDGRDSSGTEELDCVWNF
Outline: as §1

GST-NST2(1-184) = target: T5, GST-NST2(1-184) (Arabidopsis thaliana, UniProt Q9M274 1-184); conditions: protein: recombinant; tags: GST; chain copies: 2; dsDNA, one strand shown
T5 sequence: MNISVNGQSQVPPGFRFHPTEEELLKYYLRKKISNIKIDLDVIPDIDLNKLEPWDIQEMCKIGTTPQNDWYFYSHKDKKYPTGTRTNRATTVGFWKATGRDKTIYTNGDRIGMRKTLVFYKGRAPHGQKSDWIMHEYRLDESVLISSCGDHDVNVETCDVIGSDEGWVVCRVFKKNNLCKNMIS
Outline: as §1

GST-NTL8 NAC domain = target: T6, GST-NTL8 NAC domain (Arabidopsis thaliana, UniProt Q9XIN7 14-156); conditions: protein: recombinant; tags: GST; chain copies: 2; dsDNA, one strand shown
T6 sequence: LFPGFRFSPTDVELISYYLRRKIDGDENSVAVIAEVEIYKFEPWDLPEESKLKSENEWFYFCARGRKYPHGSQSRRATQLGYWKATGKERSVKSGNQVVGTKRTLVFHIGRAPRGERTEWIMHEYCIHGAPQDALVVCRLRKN
Outline: as §1

GST-SND1(1-203) = target: T7, GST-SND1(1-203) (Arabidopsis thaliana, UniProt Q9LPI7 1-203); conditions: protein: recombinant; tags: GST; chain copies: 2; dsDNA, one strand shown
T7 sequence: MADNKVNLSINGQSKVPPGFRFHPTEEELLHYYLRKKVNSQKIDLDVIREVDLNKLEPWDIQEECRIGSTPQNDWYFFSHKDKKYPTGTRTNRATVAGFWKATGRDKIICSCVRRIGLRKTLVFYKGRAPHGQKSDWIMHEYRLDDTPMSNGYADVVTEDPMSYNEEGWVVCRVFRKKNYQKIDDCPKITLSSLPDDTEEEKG
Outline: as §1

GST-VND7 NAC domain = target: T8, GST-VND7 NAC domain (Arabidopsis thaliana, UniProt Q9C8W9 9-158); conditions: protein: recombinant; tags: GST; chain copies: 2; dsDNA, one strand shown
T8 sequence: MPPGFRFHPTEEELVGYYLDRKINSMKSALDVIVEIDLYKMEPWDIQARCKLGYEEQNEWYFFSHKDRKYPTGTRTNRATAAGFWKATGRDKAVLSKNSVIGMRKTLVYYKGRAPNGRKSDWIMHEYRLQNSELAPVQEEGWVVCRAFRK
Outline: as §1

GST-ANAC019 NAC domain = target: T9, GST-ANAC019 NAC domain (Arabidopsis thaliana, UniProt Q9C932 14-162); conditions: protein: recombinant; tags: GST; chain copies: 2; dsDNA, one strand shown
T9 sequence: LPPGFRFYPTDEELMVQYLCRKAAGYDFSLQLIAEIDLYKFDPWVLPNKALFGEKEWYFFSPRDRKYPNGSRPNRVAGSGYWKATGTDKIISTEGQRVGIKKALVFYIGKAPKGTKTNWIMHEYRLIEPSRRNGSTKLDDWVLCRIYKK
Outline: as §1

GST-NAP(1-166) = target: T10, GST-NAP(1-166) (Arabidopsis thaliana, UniProt O49255 1-166); conditions: protein: recombinant; tags: GST; chain copies: 2; dsDNA, one strand shown
T10 sequence: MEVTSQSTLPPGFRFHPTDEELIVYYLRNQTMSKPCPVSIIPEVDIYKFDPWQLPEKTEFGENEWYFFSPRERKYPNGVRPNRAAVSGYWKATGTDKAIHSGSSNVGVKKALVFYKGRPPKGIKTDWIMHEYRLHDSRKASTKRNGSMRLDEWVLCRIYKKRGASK
Outline: as §1

GST-WRKY1(266-371) = GST-WRKY1(266-371) (Arabidopsis thaliana, UniProt Q9SI37 266-371); conditions: protein: recombinant; tags: GST; dsDNA, one strand shown
Chain of GST-WRKY1(266-371) (Q9SI37 266-371): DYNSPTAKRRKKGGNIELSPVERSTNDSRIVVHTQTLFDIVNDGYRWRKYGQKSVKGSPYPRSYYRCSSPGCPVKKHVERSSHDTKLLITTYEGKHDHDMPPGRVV
Outline: as §1

## GAGGGTAA
GST-ANAC092(1-176)
  binding signal: 0.0757 E-score
GST-NTL6(1-168)
  binding signal: 0.17 E-score
GST-ANAC055(1-171)
  binding signal: 0.0669 E-score
GST-ATAF1 NAC domain
  binding signal: 0.123 E-score
[1]
  binding signal: 0.109 E-score
GST-NST2(1-184)
  binding signal: 0.173 E-score
GST-NTL8 NAC domain
  binding signal: 0.474 E-score
GST-SND1(1-203)
  binding signal: 0.108 E-score
GST-VND7 NAC domain
  binding signal: 0.079 E-score

## TGAAGCAA
GST-ANAC092(1-176)
  binding signal: 0.232 E-score
GST-NTL6(1-168)
  binding signal: 0.389 E-score
GST-ANAC019 NAC domain
  binding signal: 0.0575 E-score
[1]
  binding signal: 0.32 E-score
GST-NST2(1-184)
  binding signal: 0.314 E-score
GST-NTL8 NAC domain
  binding signal: 0.422 E-score
GST-SND1(1-203)
  binding signal: 0.447 E-score
GST-VND7 NAC domain
  binding signal: 0.187 E-score

## ACGCTATC
GST-ANAC092(1-176)
  binding signal: 0.43 E-score
GST-ANAC019 NAC domain
  binding signal: 0.106 E-score
GST-ATAF1 NAC domain
  binding signal: 0.0721 E-score
[1]
  binding signal: 0.454 E-score
GST-NAP(1-166)
  binding signal: 0.104 E-score
GST-NST2(1-184)
  binding signal: 0.303 E-score
GST-SND1(1-203)
  binding signal: 0.431 E-score
GST-VND7 NAC domain
  binding signal: 0.0789 E-score

## ACGCCATG
GST-ANAC092(1-176)
  binding signal: 0.336 E-score
[1]
  binding signal: 0.404 E-score
GST-NAP(1-166)
  binding signal: 0.154 E-score
GST-NST2(1-184)
  binding signal: 0.128 E-score
GST-SND1(1-203)
  binding signal: 0.222 E-score
GST-VND7 NAC domain
  binding signal: 0.0848 E-score

## GTCAAACA
[1]
  binding signal: 0.11 E-score
GST-SND1(1-203)
  binding signal: 0.0891 E-score
GST-VND7 NAC domain
  binding signal: 0.0699 E-score
GST-WRKY1(266-371)
  binding signal: 0.475 E-score

## CCAAGTCA
GST-SND1(1-203)
  binding signal: 0.0686 E-score
GST-WRKY1(266-371)
  binding signal: 0.426 E-score

## ACGCTTCC
GST-ANAC092(1-176)
  binding signal: 0.334 E-score
GST-NTL6(1-168)
  binding signal: 0.0789 E-score
GST-ANAC019 NAC domain
  binding signal: 0.171 E-score
GST-ANAC055(1-171)
  binding signal: 0.106 E-score
GST-ATAF1 NAC domain
  binding signal: 0.139 E-score
[1]
  binding signal: 0.402 E-score
GST-NAP(1-166)
  binding signal: 0.0721 E-score
GST-NST2(1-184)
  binding signal: 0.206 E-score
GST-SND1(1-203)
  binding signal: 0.296 E-score
GST-VND7 NAC domain
  binding signal: 0.151 E-score

## AGCTTTCC
GST-ANAC092(1-176)
  binding signal: 0.171 E-score
GST-NTL6(1-168)
  binding signal: 0.233 E-score
GST-ANAC019 NAC domain
  binding signal: 0.126 E-score
GST-ANAC055(1-171)
  binding signal: 0.111 E-score
[1]
  binding signal: 0.133 E-score
GST-NTL8 NAC domain
  binding signal: 0.434 E-score
GST-SND1(1-203)
  binding signal: 0.123 E-score
GST-VND7 NAC domain
  binding signal: 0.116 E-score

## GCGTCAAA
[1]
  binding signal: 0.0819 E-score
GST-NST2(1-184)
  binding signal: 0.052 E-score
GST-NTL8 NAC domain
  binding signal: 0.0775 E-score
GST-SND1(1-203)
  binding signal: 0.0924 E-score
GST-VND7 NAC domain
  binding signal: 0.0799 E-score
GST-WRKY1(266-371)
  binding signal: 0.409 E-score

From publication PMC4081100, “A DNA-binding-site landscape and regulatory network analysis for NAC transcription factors in Arabidopsis thaliana”
